Screens (PubChem)
FMDV antiviral = foot and mouth disease virus antiviral activity; FMDV antiviral cell-based qHTS; Potency, µM (series often up to 57.9 µM), for the others: top-dose activity change, negative = inhibition, hits mostly inhibitors; 410,000 compounds, 1.2% hits; calls by dose curve; tested in HEK293T cells; note: read-out not given here; potency is the fitted concentration of half-maximal effect; nearly all actives have a fitted effect of over 45% in size
VACV Venus inh = vaccinia inhibition (Venus reporter); Vaccinia virus Venus reporter expression, fluorescence; Potency, µM (series often up to 36.5 µM), without a hit: at the top dose activity change, negative = inhibition, hits mostly inhibitors; 330,000 compounds, 0.46% hits; calls by dose curve; tested in A549 cells; note: potency is the fitted concentration of half-maximal effect; nearly all actives have a fitted effect of over 30% in size
Sm TGR block = S. mansoni TGR enzyme inhibition | Q962Y6 | purified TGR, DTNB reduction, TNB absorbance 405 nm | Potency, µM (highest dose often 114 µM), for the others: at the top dose activity change, negative = inhibition, usual class: inhibitors | 360,000 compounds, 3% hits | AID 485364; note: potency is the fitted concentration of half-maximal effect; nearly all actives have a fitted effect of over 60% in size
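TGR 20 nM + NADPH 100 uM (dispensed conc.), cpd preinc 15 min RT; start with NADPH (500 uM addition) then DTNB (15 mM addition). Kinetic TNB absorbance, 405 nm filter. Four-parameter Hill fit across titration.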
HCV inhibitor = blocks hepatitis C virus. Potency, µM (doses to about 41.8 µM), for inactives: top-dose activity change, negative = inhibition, actives largely listed as inhibitors. Huh7.5.1 HCVcc-Cre infection, luciferase reporter, 44 h. AID 651820. 340,000 compounds, 3.4% hits; note: potency is the fitted concentration of half-maximal effect
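Seed cells (1,000/well) for 4 h; treat with compound and infect with HCVcc-Cre, moi about 0.5. Incubate 44 h, then detect luciferase activity.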
Vaccinia mCherry = inhibitors of vaccinia virus infection (mCherry reporter signal) | Vaccinia virus mCherry reporter infection, fluorescence | Potency, µM (titrated, usually from 36.5 µM), inactives show at the top dose activity change, negative = inhibition, actives largely listed as inhibitors | 310,000 compounds, 0.63% hits; calls by dose curve; tested in A549 cells; note: potency is the fitted concentration of half-maximal effect; nearly all actives have a fitted effect of over 35% in size
HCMV inh = human cytomegalovirus inhibition; HFF cells, HCMV-luciferase reporter, 72 h; active compounds read low; activity change, negative = inhibition, % at 57.5 µM; 410,000 compounds, 4.5% hits; AID 1259415; in the data active = activity change below about -60%; inconclusive = no clear call, values can overlap the other calls; inactive = above about -39%
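HFF cells seeded 16 h at 37C, treated with compounds, infected with luciferase-reporter HCMV at MOI 1 PFU/cell; luciferase read at 72 h post infection, normalized to buffer-only and Salinomycin controls.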
* hit, by the source's call; i = inactive; ? = inconclusive; . = not tested or not shown; [ ] = remark or other dose. The list is not random: actives were taken first. Their share in the collection is about 9.3%. Unless noted, calls come from the whole dose curve; as a rule, active = well fitted curve in the direction sought with a large enough effect; inconclusive = small, poorly fitted or top-dose-only effect, or another doubt; inactive = no such curve, though single readings can be large; an effect the other way counts as inactive or inconclusive. % is set by controls: 0 for no effect and ±100 for the full control effect.

SMILES	FMDV antiviral	VACV Venus inh	Sm TGR block	HCV inhibitor	Vaccinia mCherry	HCMV inh
C/C(CC(=O)Nc1ccccn1)=N\NC(=O)c1ccccc1O	29%	-12%	2%	7.1µM*	4µM*	-91*
COc1ccc(NC(=O)COC(=O)c2c(-c3ccccc3)noc2C)cc1	-10%	.	-36%	?	.	-33
CNc1nc(OC)nc(N2CCOCC2)n1	3%	4%	0%	12%	-14%	21
O=C(NCc1ccc(Cl)cc1)c1ccc(Cn2c(=O)c3cccn3c3cccnc32)cc1	-13%	-17%	1%	.	-12%	?
CCOc1cccc(C2c3[nH]c4ccccc4c3CCN2C(=O)CCc2ccccc2)c1 (centres undefined)	-25%	-9%	5%	.	-2%	-9
CCCN1C(=O)/C(=N\OCC(=O)NCC(F)(F)F)c2ccccc21	-10%	0%	0%	-10%	i	-21
CNc1nc(NCc2ccco2)c2ccccc2n1	.	?	.	.	-17%	.
Cc1ccc(-c2nc3cnccn3c2Nc2c(C)cccc2C)o1	?	-15%	14µM*	?	-27%	-26
COc1ccc2nc(N3C(=O)CNC3=S)sc2c1	25%	0%[7.34 µM]	2%	16%	i[7.34 µM]	-69*
CC1(C)CC(=O)C(CS(=O)(=O)c2ccccc2)=C(O)C1	7%	.	1µM*	0%	.	24
CN[C@H]1C[C@H]2c3[nH]c4ccc(-c5ccc(OC)cc5)cc4c3CCN2C(=O)[C@H]1[C@H](C)O	?	13µM*	.	.	?	-103*
COCCCNC(=O)c1c(N)n(-c2ccc(S(N)(=O)=O)cc2)c2nc3ccccc3nc12	-25%	-10%	6%	-18%	i	-18
O=S(=O)(NC1CC1)c1ccc(S(=O)(=O)N2CCc3ccccc32)cc1	?	-21%	5%	?	-24%	-81*
Cc1ccccc1CNC(=O)C(=O)NCC(c1ccco1)S(=O)(=O)c1cccs1 (centres undefined)	15%	-19%	?	.	-17%	-22
COc1ccc(CNC(=O)[C@H](C)N2C(=O)N3CCc4c([nH]c5ccc(OC)cc45)[C@@]3(C)C2=O)cc1	-24%	2%	-15%	?	3%	-40
CN(c1ccc(-c2csc(NC(=O)C3CC(=O)N(Cc4ccco4)C3)n2)cc1)S(C)(=O)=O (centres undefined)	22µM*	.	-26%	?	.	24
COc1ccc(CCN(Cc2cc3ccc(C)cc3n3nnnc23)C(C)=O)cc1OC	-18%	-14%	0%	-9%	0%	-100*
CCC1CN(C(=O)N2CCC(C(=O)N3CCN(c4ccc(F)cc4)CC3)CC2)c2ccccc2O1 (centres undefined)	?	-29%	9%	.	-24%	-5
O=C(NCc1ccccc1Cl)C(=O)NCC(c1cccs1)S(=O)(=O)c1ccccc1 (centres undefined)	-15%	-3%	-13%	.	i	2
Oc1ccc(O)c2c1C1(Cl)C(Cl)=C(Cl)C2(Cl)C1(Cl)Cl	?	-18%	.	?	?	-64*
COCCNC(=O)c1c(N)n(-c2cccc(C)c2)c2nc3ccccc3nc12	0%	-13%	-13%	11µM*	.	-30
Cc1cc(NC(=O)CCN2C(=O)C3C4C=CC(C4)C3C2=O)ccc1Br (centres undefined)	14%	-13%	7%	-1%	-15%	-68*
CN1C(=O)/C(=C/c2ccc(-c3ccccc3[N+](=O)[O-])o2)SC1=Nc1ccc(Cl)c(C(=O)O)c1	14%	9%	-28%	-7%	i	-23
COc1ccc(NC(=O)N(C)[C@H]2C[C@H]3c4[nH]c5ccc(-c6ccc(OC)cc6)cc5c4CCN3C[C@H]2[C@H](C)O)cc1	-22%	?	.	.	-29%	-104*
Cc1nc(S(=O)(=O)N2CCOCC2)c(C#N)c(C)c1Cl	-5%	-6%	11%	-9%	-17%	-105*
SMILES	FMDV antiviral	VACV Venus inh	Sm TGR block	HCV inhibitor	Vaccinia mCherry	HCMV inh
CCc1ccc(-c2cc(C(F)(F)F)n3nc(C(=O)Nc4c(C)nn(Cc5ccc(F)cc5)c4C)cc3n2)s1	?	.	11%	1.6µM*	.	-37
CNC(=O)OCc1cocc1COC(=O)NC	-15%	7%	.	.	1%	2
CC1(C)Oc2cc3oc(-c4cc(O)cc(O)c4)cc3cc2CC1O (centres undefined)	11µM*	-4%	.	-61%	-10%	-30
Cc1ccc(Nc2c(-c3ccc(C)o3)nc3ncccn23)cc1	-15%	-13%	20µM*	14%	-13%	-32
Cc1ccc2nc(N3C(=O)CNC3=S)sc2c1	0%	-27%	6%	?	-14%	-92*
COCCC(=O)N1CCC(Oc2ccc(C(=O)NC3Cc4ccccc4C3)cc2)CC1	-25%	-18%	-2%	?	-6%	-5
C[N+](C)(C)CCN(Cc1ccc(Cl)cc1)c1ccccn1	2%	-23%	-37%	9%	-23%	-63*
